# Results taken from PubChem BioAssay AID504329 (Southern Research Specialized Biocontainment Screening …, 2011).
# About 1,000 (0.29%) of roughly 340,000 compounds were called active. Not all results are given here. Potency and affinity values are given separately. Values without a mark were called inactive. No stated cut-off is given here; in the data, inconclusive means inhibition above about 27% without an active follow-up result; inactive means below that.
# Test: NS1A inhibition, H1N1 influenza, cell based functional assay (AID 504329)
# Conditions: percent inhibition, at 12.5 µM, active compounds read high
row,SMILES,inhibition [%]
1,COc1ccc(S(=O)(=O)Nc2ccc3c(c2)C(=O)N([C@H](C)CO)C[C@H](C)[C@@H](CN(C)C(=O)Nc2ccccc2)O3)cc1,6.6
2,COc1ccc(Nc2nc3c([nH]2)c(=O)[nH]c(=O)n3C)cc1,-6.85
3,O=C(CN1C(=O)NC2(CCOc3ccccc32)C1=O)NCCc1ccc(F)cc1 (stereo not given),-8.82
4,N#CCCN1CCN(C2=NC(=O)/C(=C\c3cccs3)S2)CC1,8.67
5,CCOC(=O)c1ccccc1NC(=O)/C=C/c1cc(OC)c(OC)c(OC)c1,-4.73
6,COc1cccc([C@@H]2CC=C(C(=O)O)[C@H](c3ccc(Br)cc3)N2S(=O)(=O)c2ccc(C)cc2)c1,-4.53
7,CN(N=Nc1ccc([N+](=O)[O-])cc1)c1ccccc1,8.69
8,CCCCN(C)c1ccc([N+](=O)[O-])cc1,11.8
9,Cc1ccc(CSC2=NCCN2C(=O)c2ccc([N+](=O)[O-])cc2)cc1,5.18
10,COc1ccc([C@@H]2CC=C(C(=O)O)[C@H](c3ccccc3)N2S(=O)(=O)c2ccccc2C)cc1,-3.46
11,COc1ccc(/C=N/S(=O)(=O)c2cccs2)cc1,4.61
12,COc1ccc(-c2nsc3c(SCc4ccccc4)ncnc23)cc1,-10.6
13,O=c1cc2oc3cc(O)c(O)cc3c(-c3ccccc3O)c-2cc1O,4.83
14,COc1ccc(OC)c(-c2oc3ccccc3c(=O)c2O)c1,-8.28
15,O=c1cc2oc3cc(O)c(O)cc3c(-c3ccccc3[N+](=O)[O-])c-2cc1O,20.1
16,Cc1cc2oc(=O)cc(-c3cc4ccccc4o3)c2cc1O,-6.82
17,COc1cc(-c2cc(=O)c3ccccc3o2)ccc1O,-19
18,COc1c(O)cc2oc(-c3ccc(O)c(O)c3)cc(=O)c2c1O,2.55
19,COc1ccc2c(=O)cc(-c3ccccc3F)oc2c1,-4.71
20,Cc1ccccc1-c1cc(=O)c2c(O)cccc2o1,-13.3
21,CCCC(OC(=O)CC1Sc2ccccc2NC1=O)C(=O)NCc1ccco1 (stereo not given),4.36
22,N#Cc1cc(-c2ccccc2)oc1NC(=O)c1ccccc1,0.56
23,COc1ccc(N2CCN(C(=O)c3ccc(S(=O)(=O)NCc4ccco4)cc3)CC2)cc1,6.25
24,Cc1ccc(N=Nc2[nH]c3ccccc3c2O)cc1,-4.85

row,SMILES,inhibition [%]
1,COc1ccc(N=Nc2ccc3ccccc3c2)c(O)c1,25.1
2,COc1cccc(N=Nc2ccc3cccnc3c2O)c1,6.02
3,Cc1ccc(C(=O)NNC(=O)c2ccc3ccccc3c2O)cc1,-5
4,CCOn1c(=O)c(-c2ccc(F)cc2)[n+]([O-])c2ccccc21,-9.53
5,O=C(COc1ccc(Cl)cc1)NCc1nnc(SCC(=O)Nc2ccc(F)cc2F)o1,12.3
6,O=C1N2CCSC2=NC1(Nc1nccs1)C(F)(F)F (stereo not given),-5.52
7,COC(=O)c1ccccc1S(=O)(=O)N(CCCN1CCOCC1)Cc1cccs1,18.3
8,COc1cccc(C2C(C#N)=C(N)N(N(C)C)C3=C2C(=O)CCC3)c1 (stereo not given),-18.6
9,Cn1c(CNc2ccccc2)nc2ccccc21,-15.8
10,Cc1ccc(NCc2nc3ccccc3n2C)cc1,3.76
11,O=C(CCCn1cnc([N+](=O)[O-])n1)Nc1cc(Cl)ccc1O,-2.62
12,O=C(Cn1cnc([N+](=O)[O-])n1)N/N=C/c1cccc2ccccc12,5.61
13,COc1ccccc1/C=N/NC(=O)Cn1cnc([N+](=O)[O-])n1,2.27
14,Cc1ccccc1/C=N/NC(=O)Cn1cnc([N+](=O)[O-])n1,0.54
15,O=C(Cn1cnc([N+](=O)[O-])n1)N/N=C/c1ccc2ccccc2c1,-2.51
16,Cc1cc([N+](=O)[O-])nn1Cc1ccc(C(=O)N/N=C/c2ccc(O)cc2O)cc1,2.59
17,O=C(Cn1cnc([N+](=O)[O-])n1)N/N=C/c1cccc(Cl)c1,-19.4
18,Cc1cc([N+](=O)[O-])nn1CC(=O)N/N=C/c1ccccc1O,13.7
19,CCN(CC)S(=O)(=O)c1ccc(Cl)c(NC(=O)COc2ccc3c(C)cc(=O)oc3c2)c1,15.6
20,CC(=O)c1cccc(NC(=O)CSc2ccc(-c3sc(C)nc3C)nn2)c1,-5.12
21,Cc1ccccc1NC(=O)/C(C#N)=C/c1ccc[nH]1,-10.5
22,COC(=O)c1ccc(N2CCN(C)CC2)c(NC(=O)COc2ccccc2)c1,4.25
23,COc1ccc(-c2noc(Cn3cc(S(=O)(=O)N4CCCC4)ccc3=O)n2)cc1,-10.2
24,Cc1ccc(/C=N/n2c(-c3ccc(Cl)cc3)n[nH]c2=S)o1,2.1

row,SMILES,inhibition [%]
1,Cc1cc(OCC(=O)N2CCC(C(=O)O)CC2)c2c3c(c(=O)oc2c1)CCC3,-2.02
2,O=C(c1c(F)cccc1F)N1CCN(c2cccc(C(F)(F)F)c2)CC1,-9.64
3,Nc1ccc(N=Nc2ccccc2Cl)c(N)n1,26.8
4,Nc1nc(-c2ccccc2)c(N=Nc2cccnc2)s1,18
5,Nc1nc(-c2ccccc2)c(N=Nc2ccc(Cl)cc2)s1,11.4
6,Nc1nc(-c2ccccc2)c(-c2ccccc2)s1,4.73
7,C=C(C)COc1ccc(-c2[nH]ncc2-c2ccc(OC)cc2)c(O)c1,9.07
8,CC(=O)c1sc(NC(=O)C2CCCN2S(=O)(=O)c2ccccc2F)nc1C (stereo not given),-3.2
9,COc1cc(C)ccc1OCCCOc1c(Cl)cccc1Cl,-6.86
10,CN(C)/N=C/C=C1\CC/C(=C\c2ccc(Br)cc2)C1=O,5.12
11,CC(C)c1ccc(/C=C2\CC/C(=C\C=N\N(C)C)C2=O)cc1,2.58
12,O=C(Nc1sc2c(c1C(=O)N1CCOCC1)CCCCC2)c1cccnc1,1.63
13,Cc1nccn1CC(=O)N/N=C/c1c[nH]c2ccccc12,-1.01
14,COc1cccc(/C=N/NC(=O)Cn2ccnc2C)c1,-3.78
15,Cc1nccn1CC(=O)N/N=C/c1cccc(O)c1,-4.69
16,Cc1nccn1CC(=O)N/N=C/c1cccs1,-26.6
17,COc1ccc(/C=N/N=C2/NC(=O)C(c3ccccc3)(c3ccccc3)S2)cc1,9.74
18,Cc1cccc(OCc2nnc(SCC(=O)Nc3cccc(C(=O)N4CCOCC4)c3)n2C)c1,-2.72
19,CN(CC(=O)Nc1ccccc1Br)C(=O)COc1cccc2c1OC(C)(C)C2,-2.61
20,Cc1cc(OCC(=O)N(C)C2CCCCC2)ccc1Cl,1.86
21,COc1ccc(C2CC(c3cccs3)=NN2C(=O)CSc2nc(=O)n3ccccc3n2)cc1 (stereo not given),-0.56
22,Cc1ccc(NC(=O)CN2C(=O)CN=C(c3ccccc3)c3cc(Cl)ccc32)cc1,24.3
23,CN(C)c1ccc(NC(=O)CN2C(=O)CN=C(c3ccccc3)c3ccccc32)cc1,-10.1
24,Oc1ccccc1-c1nc(NCc2ccco2)c2ccccc2n1,-19.2

row,SMILES,inhibition [%]
1,CCCN(CCC)c1nc(-c2ccccn2)nc2ccccc12,10.6
2,CCC(C)Nc1nc(-c2cccc(OC)c2O)nc2ccccc12 (stereo not given),4.38
3,CN1CCN(c2nc(-c3ccccn3)nc3ccccc23)CC1,10.9
4,c1ccc(CCNc2nc(-c3ccccn3)nc3ccccc23)cc1,21
5,C/C(=N\Nc1nc(-c2ccccn2)nc2ccccc12)c1ccc(F)cc1,0.16
6,c1ccc(CNc2nc(-c3ccccn3)nc3ccccc23)cc1,24.8
7,c1ccc(N2CCN(c3nc(-c4ccccn4)nc4ccccc34)CC2)cc1,18.4
8,Cc1noc(C)c1C(=O)OCC(=O)Nc1ccc(N2CCOCC2)cc1,5.46
9,O=C(Nc1ccc(OC(F)F)cc1)c1cc(S(=O)(=O)N2CCOCC2)ccc1N1CCCC1,-1.31
10,Cc1[nH]c2ccccc2c1C(=O)CNc1nccs1,-1.86
11,Cc1cccc(-c2nc(C#N)c(N3CCCCC3)o2)c1,3.65
12,COc1ccc(C2(OC)Oc3cc(OC)ccc3C(=O)C2(O)OC)cc1 (stereo not given),-14.3
13,COC(=O)c1ccccc1NC(=O)C1CCN(S(C)(=O)=O)CC1,-15.6
14,CCCCCN(C(=O)CCC(=O)OCC(=O)c1cccc(OC)c1)c1c(N)n(CCCC)c(=O)[nH]c1=O,-2.41
15,OCCNCCO,-1.33
16,O=C1c2cccc(NCCNCCO)c2C(=O)c2cccc(NCCNCCO)c21,28
17,O=C(O)c1ccccc1NCCO,-4.36
18,O=C(O)CCNc1ccc(NCCC(=O)O)c2c1C(=O)c1ccccc1C2=O,22.7
19,Cc1ccc(C2/C(=C(\O)c3c(C)nc4ccccn34)C(=O)C(=O)N2CCN(C)C)o1 (stereo not given),-13.9
20,COc1ccc(NC(=O)COC(=O)CCCOc2ccc(Cl)cc2Cl)cc1Cl,-5.19
21,Cc1[nH]nc2c1C(c1cnn(C)c1)C(C#N)=C(N)O2 (stereo not given),-1.46
22,Cc1ccc(NS(=O)(=O)c2cc([N+](=O)[O-])ccc2NNC(=S)Nc2cc(C)ccc2C)c(C)c1,21.2
23,COc1ccc(NC(=S)NNc2ccc([N+](=O)[O-])cc2S(=O)(=O)Nc2ccc(C)cc2C)cc1,17.3
